Sampled rows, rich in hits. Any-hit rate of the full collection: about 6.9%.
MPTP inh: inhibitors of mitochondrial permeability transition pore; isolated mouse mitochondria, Ca2+ swelling absorbance, 30 min; AID 602449; hit rate 1.4% among 360,000; inhibition, % at 10 µM;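 active = inhibition of 50% or more, scaled per plate between neutral and stimulator controls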
CSC inhib: cancer stem cell inhibition. cancer stem cell-like cells viability, luminescence. inhibition, % at 7.5 µM. hit rate 1.1% among 300,000. AID 2717; in the data active = inhibition above about 75%; inconclusive = no clear call, values can overlap the other calls; tested in HMLE shEcad cells
Beta cell apopt: beta cell apoptosis inhibition. INS-1E cytokine-induced death, ATP luminescence, 48 h; percent of positive-control rescue, neutral wells zero. protection from apoptosis, % (no concentration beside the values). hit rate 0.8% among 300,000;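 active = Every replicate reaches about 75%, or at least half do and their mean reaches it too, limit read from the data; inconclusive = At least half of replicates reach the limit but their mean does not; inactive = Under half of replicates reach the limit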;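 note: higher means more ATP so stronger rescue from cytokine killing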
Mdm2-MdmX inh: inhibitors of human Mdm2/MdmX interaction; O15151+Q00987; SaOS-2 split-luciferase Mdm2/MdmX complementation, luminescence; inhibition, % at 8 µM; hit rate 3% among 330,000;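 active = inhibition of at least 50% at 8 µM in the primary screen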
Target sequence (O15151 whole entry, looked up): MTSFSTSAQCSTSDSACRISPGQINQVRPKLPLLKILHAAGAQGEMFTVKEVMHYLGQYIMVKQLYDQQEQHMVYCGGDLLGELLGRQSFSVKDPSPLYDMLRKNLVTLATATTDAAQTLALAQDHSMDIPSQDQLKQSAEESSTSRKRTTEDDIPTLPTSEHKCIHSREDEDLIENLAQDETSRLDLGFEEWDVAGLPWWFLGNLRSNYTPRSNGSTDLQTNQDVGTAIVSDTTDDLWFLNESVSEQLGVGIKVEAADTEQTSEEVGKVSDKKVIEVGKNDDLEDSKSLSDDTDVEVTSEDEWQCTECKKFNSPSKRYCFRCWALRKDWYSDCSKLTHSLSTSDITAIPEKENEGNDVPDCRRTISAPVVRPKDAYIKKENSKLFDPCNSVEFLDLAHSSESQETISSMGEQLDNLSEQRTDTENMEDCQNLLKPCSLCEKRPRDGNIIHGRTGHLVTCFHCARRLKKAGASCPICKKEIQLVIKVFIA
Target sequence (Q00987 whole entry, looked up): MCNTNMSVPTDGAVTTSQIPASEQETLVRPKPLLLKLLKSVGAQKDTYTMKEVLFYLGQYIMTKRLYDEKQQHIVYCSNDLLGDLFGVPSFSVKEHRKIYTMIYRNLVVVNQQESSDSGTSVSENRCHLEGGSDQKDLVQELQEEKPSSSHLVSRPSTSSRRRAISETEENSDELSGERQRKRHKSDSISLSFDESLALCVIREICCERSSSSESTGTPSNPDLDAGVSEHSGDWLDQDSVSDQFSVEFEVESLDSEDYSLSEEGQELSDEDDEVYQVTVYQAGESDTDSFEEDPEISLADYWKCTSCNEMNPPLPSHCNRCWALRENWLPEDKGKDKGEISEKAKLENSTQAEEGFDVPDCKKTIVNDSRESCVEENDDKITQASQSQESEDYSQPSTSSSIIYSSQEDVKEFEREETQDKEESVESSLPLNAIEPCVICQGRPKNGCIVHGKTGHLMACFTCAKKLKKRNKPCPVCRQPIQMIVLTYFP
SKKanGAS inh: inhibitors of SKKanGAS S. pyogenes growth in kanamycin (SK-promoter or general growth effect); AID 1662; BacTiter-Glo, 6 h; inhibition, % at 7.5 µM; hit rate 1.3% among 300,000;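 active = mean replicate score, as percent of positive control median, at least 50; inconclusive = mean below 50 but one replicate at or above 50; inactive = mean and every replicate below 50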;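 note: strain carries kanamycin resistance gene driven by streptokinase promoter and grows in 40 µg/ml kanamycin; loss of luminescence reflects streptokinase promoter inhibition or plain growth inhibition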
GRIN3A LBD mod: NR3A (human) ligand-binding domain modulation; NR3A LBD differential scanning fluorimetry, Tm shift; 0% = protein alone, 100% = glycine-bound protein; Tm shift relative to glycine control, % at 25 µM; hit rate 2.5% among 340,000;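 active = melting temperature shift of at least 10% of the positive control shift, at one fixed dose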
Mdm2 MdmX conf: human Mdm2/MdmX binding inhibition, confirmed; inhibition, % at 8 µM; luminescent assay; AID 489028; hit rate 55% among 10,000; shares compounds with Mdm2-MdmX inh; in the data active = inhibition above about 40%
FLuc counter: counter-screen for Mdm2/MdmX inhibitors: full-length luciferase; hit rate 77% among 6,200; shares compounds with Mdm2-MdmX inh; inhibition, % at 8 µM; AID 504607; SaOS-2 full-length luciferase counterscreen, luminescence;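 active = mean inhibition at 8 µM reaching about 37%, which flags the compound as non-specific, limit read from the data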;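 note: p53-null SaOS-2 cells with luciferase driven by a doxycycline-inducible promoter; compound on cells about two nights before reading with doxycycline added after day one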
Rh123 counter: membrane potential counter-screen of mitochondrial pore inhibitors. shares compounds with MPTP inh. isolated mitochondria, Rhodamine 123 fluorescence. inhibition, % at 10 µM. hit rate 78% among 5,000. AID 624504; in the data active = inhibition above about 22%
MPTP swell DR: dose response confirmation of mitochondrial permeability transition pore inhibitors. shares compounds with MPTP inh. isolated mitochondria swelling, absorbance. IC50, µM. hit rate 58% among 780. AID 651561; in the data active = IC50 below about 20 µM
MPTP cs DR: MPTP inhibitor counter-screen activity, dose response; shares compounds with MPTP inh; isolated mitochondria counterscreen, fluorescence read-out; IC50, µM; hit rate 49% among 780; in the data active = IC50 below about 80 µM
Each line names hits and unclear results; the compound was inactive in the other large screens (follow-up assays come after a bar, where shown).

Cc1cc(N2CCC(C)CC2)nc(NCc2ccccc2)n1	MPTP inh 91, Beta cell apopt 101, Mdm2-MdmX inh 80 | Mdm2 MdmX conf 51 | FLuc counter 40 | Rh123 counter 111
CCCCn1c(NC(=O)c2ccccc2Cl)c(C#N)c2nc3ccccc3nc21	MPTP inh 96, Mdm2-MdmX inh 58 | Mdm2 MdmX conf inactive | Rh123 counter 70
O=C(NC1CCCc2ccccc21)c1cccc(S(=O)(=O)N2CCOCC2)c1 (centres undefined)	none
CC(=O)NC(=S)Nc1ccc(-c2nc3ccc(C)cc3s2)cc1	none
CCCCNc1cc(C)nc(NCc2ccccc2)n1	MPTP inh 104, Beta cell apopt 104, Mdm2-MdmX inh 67 | Mdm2 MdmX conf 60 | FLuc counter 39 | Rh123 counter 131
CN1CCN(c2cc3c(c4c2[nH]c2ccccc24)C(=O)CC(C)(C)C3)CC1	MPTP inh 84, Mdm2-MdmX inh 57 (no result: Beta cell apopt) | Mdm2 MdmX conf inactive | Rh123 counter inactive
Cn1c(C(=O)NCC2CCCO2)cc2oc3ccccc3c21 (centres undefined)	none
Cc1cc(=O)[nH]c2c(C)c(N)ccc12	none (no result: CSC inhib)
Cc1ccc(NC(=O)c2cccs2)cc1NC(=O)c1ccco1	none
O=C(Nc1ncc(S(=O)(=O)c2ccc([N+](=O)[O-])cc2)s1)c1ccc2ccccc2c1	MPTP inh 94, CSC inhib inconclusive, Mdm2-MdmX inh 71, GRIN3A LBD mod 22 | Mdm2 MdmX conf inactive | Rh123 counter 31
S=C(NCCCc1ccccc1)Nc1ccccc1	none (no result: SKKanGAS inh)
O=C(CN(C(=O)c1ccc(Cl)cc1)C1CCCCC1)Nc1ccc(Cl)c([N+](=O)[O-])c1	MPTP inh 64, Mdm2-MdmX inh 65 | Mdm2 MdmX conf 43 | FLuc counter 72 | Rh123 counter 86
CC1(C)CC(=O)C2=C(C1)N=C1c3ccccc3C(=O)C1C2c1ccc(Cl)cc1 (centres undefined)	MPTP inh 98, Mdm2-MdmX inh 56, SKKanGAS inh 50 | Mdm2 MdmX conf inactive | Rh123 counter inactive
COc1ccccc1C(=O)NCCOc1ccc(C)c(C)c1	none
COc1ccc(C(=O)NC(=S)NNC(=O)c2ccncc2)cc1Br	none (no result: CSC inhib, SKKanGAS inh)
O=[N+]([O-])c1cc(C(F)(F)F)cc([N+](=O)[O-])c1NCCNC(=S)Nc1ccc(Cl)c(Cl)c1	MPTP inh 76, CSC inhib 107, Mdm2-MdmX inh 90, SKKanGAS inh 102, GRIN3A LBD mod 26 (no result: Beta cell apopt) | Mdm2 MdmX conf 46 | FLuc counter 55 | Rh123 counter 69
O=C(OCc1c(-c2ccccc2)ncc2ccccc12)c1cccc(Br)c1	none (no result: SKKanGAS inh)
Cc1nc(COc2ccc(C(=O)NCc3ccccc3CN3CCCCC3)cc2)cs1	none (no result: SKKanGAS inh)
COc1ccc(/C=C/C(=O)Nc2ccccc2C(F)(F)F)cc1OC	none
CCN(Cc1ccccc1)S(=O)(=O)c1ccc(C(=O)N(CCCN(C)C)c2nc3cc(OC)ccc3s2)cc1	MPTP inh 65, Mdm2-MdmX inh 50 | Mdm2 MdmX conf inactive | Rh123 counter inactive | MPTP swell DR inactive | MPTP cs DR 30
C=CCC[C@@H](Cc1ccc(F)cc1)C(=O)OCCNC(=O)[C@@H](CC=C)CC(=O)N[C@H](CO)Cc1ccccc1	none (no result: CSC inhib, SKKanGAS inh)
N#CC(=Nc1ccccc1)c1ccccc1	none (no result: CSC inhib, Beta cell apopt, Mdm2-MdmX inh, SKKanGAS inh)

Source: PubChem BioAssay (several laboratories)
